Bioassay records from PubChem.
Cycloheximide cs: affects cycloheximide protein synthesis inhibition readout, counter-screen | cell reporter, cycloheximide protein synthesis inhibition counterscreen | max response, % | 12% of 300,000 active; in the data active means max response mostly above about 13%, no sharp cut-off; inactive means mostly below about 14%; further: read at 38.3 µM for the half of the compounds with a filed dose; 0% is about no effect
Pf growth 96h: inhibits malaria parasite growth, 96 h; P. falciparum luciferase reporter growth, 96 h; 6.9% of 320,000 active; Potency, µM (highest dose often 28.7 µM), without a hit: at the top dose activity change, negative = inhibition, hits mostly inhibitors; AID 504834; further: potency means the concentration at half of the fitted maximal effect; on the % scale 0 is the no-effect control and ±100 the full control effect
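Cell-based qHTS: luciferase-tagged P. falciparum in erythrocytes (2% hematocrit, 0.05% parasitemia final) incubated with compounds for 96 hours, 37 C, 5% CO2; luciferase detection reagent then added and luminescence measured.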
NS1 function inh: blocks influenza NS1 protein function; Potency, µM (series often up to 46.1 µM), for the others: at the highest dose activity, positive = more growth; 0.4% of 270,000 active; AID 2326; calls by dose curve; further: potency means the concentration at half of the fitted maximal effect; actives are rising curves; nearly all actives have a fitted effect of over 50% in size
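Growth recovery, yeast-based: influenza A NS1 expressed in S. cerevisiae causes slow growth, and suppressors are detected by OD600. The parent strain without NS1 is used as positive control.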
Shiga inhibitor: inhibitors of Shiga toxin in Vero cells | Vero cells, Shiga toxin protein synthesis inhibition reporter | 9.2% of 290,000 active | inhibition, % at 38.7 µM | AID 2315; in the data active means inhibition mostly above about 28%, no sharp cut-off; inactive means mostly below about 43%; further: 0% is about no effect
Pf growth 48h: P. falciparum growth inhibition at 48 hours (one generation). P. falciparum luciferase growth in erythrocytes, 48 h. Potency, µM (top dose mostly 28.7 µM), without a hit: at the top dose activity change, negative = inhibition, hits mostly inhibitors. AID 504832. 5.9% of 310,000 active; further: potency means the concentration at half of the fitted maximal effect; on the % scale 0 is the no-effect control and ±100 the full control effect
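Compounds are pin-transferred into medium, infected erythrocytes (2% hematocrit, 0.1% parasitemia final) are added, and plates sit one parasite generation at 37 C in 5% CO2. Detection reagent is then added and luminescence measured.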
* = called active by the depositor; u = inconclusive; x = not tested or not shown; [ ] = another dose, or the depositor's remark. Shown are actives, neighbours in structure and some others; about 21% of the full set was active somewhere. Unless noted, the call rests on the fitted dose curve; in most records, active means well fitted inhibition curve with a large enough effect; inconclusive means small, poorly fitted or top-dose-only effect, or another doubt; inactive means no such curve, though single readings can be large or run the other way.

SMILES	Cycloheximide cs	Pf growth 96h	NS1 function inh	Shiga inhibitor	Pf growth 48h
COc1cc(OC)cc(C(=O)NNC(=O)c2ccccn2)c1	15	u	3%	-5	9.3µM*
COc1ccc(S(=O)(=O)N2CCC3(CC2)OCCO3)cc1	-1	-17%	x	-1	-9%[5.75 µM]
Cc1nc(SC(C)C(=O)NC2CCCCC2C)c2c(C)c(C)sc2n1 (configuration not stated)	-3	15µM*	5%	3	8%
Cc1csc(NC(=O)CSc2nnc(C)c(=O)n2N)n1	9	34%	4%	-4	32%
CC1CN(C(=O)c2cc(S(=O)(=O)N3CCCCC3)ccc2Cl)CC(C)O1 (configuration not stated)	x	-28%	x	x	-18%
COc1ccc(C(=O)/C=C/c2cccs2)c(OC(=O)c2cccc([N+](=O)[O-])c2)c1	60*	-24%	1%	132*	51%
CCOc1ccccc1NC(=O)COc1ccc2c(c1)OCO2	22	30%	-33%	59*	-39%
Cc1ccc(-c2nn3c(=O)c(C)nnc3s2)cc1	27*	27%	-5%	23	-18%
CC(C)C(=O)O/N=C(\N)c1ccccn1	8	44%	28%	22	23%
CCOc1cc(NC(=S)NCC2CCCO2)c(OCC)cc1NC(=O)c1cccc(C)c1 (configuration not stated)	-3	12µM*	16%	-9	u
O=C(CSc1ncnc2ccccc12)N1CCCC1	19	-4%	-4%	51	x
O=C(c1cccn2c(=O)c3cc(Cl)ccc3nc12)N1CCOCC1	6	10µM*	-1%	-7	13µM*
CCOc1ccc(C2C(C#N)=C(C)NC3=C2C(=O)c2ccccc23)cc1 (configuration not stated)	-3	9.3µM*	11%	-9	x
COc1cccc(CNc2nc(-c3cccnc3)nc3ccccc23)c1	-5	u	x	-10	-10%
COc1ccc(C(=O)Nc2cccnc2Sc2ccc(Cl)cc2)cc1	27*	9%	-4%	47*	u
O=C(NC1CC1)c1ccc2c(c1)N(Cc1ccccc1)CCS2	10	12µM*	20%	17	-23%
COc1ccc(NC(=O)c2cccnc2)c([N+](=O)[O-])c1	16	u	x	13	50%
CC(C)c1ccccc1OCC(=O)Nc1nnc(C2CC2)s1	x	33%	x	x	-29%
C=CCN1C(=O)/C(=C2/Sc3ccc(OC)cc3N2CC)SC1=S	-2	u	14%	x	-12%
CCOc1ccc(Nc2nc(Cl)nc(NCCO)n2)cc1	-3	-15%	1%	-14	-5%
Cc1ccc(S(=O)(=O)N2CCOCC2)cc1NC(=O)CSc1nnc2cc(C)c3ccccc3n12	-2	13µM*	8%	-3	5.9µM*
CCOc1ccc(N2CSC3=C(C#N)C(c4ccco4)CC(=O)N3C2)cc1 (configuration not stated)	1	u	19%	-6	x
CCOc1ccccc1CN1CCN(Cc2ccc3cccc(OC)c3n2)CC1CCO (configuration not stated)	-1	u	22%	-12	0%
O=c1c(Cl)c(Nc2cccc(Cl)c2)cnn1-c1nc2ccccc2s1	88*	69%	7%	69*	270%
Cc1cc(C)nc(SCc2cccc(C(=O)O)c2)n1	-3	x	3%	19	5%
SMILES	Cycloheximide cs	Pf growth 96h	NS1 function inh	Shiga inhibitor	Pf growth 48h
O=C(CSc1nc2ccccc2s1)N1CCN(C(=O)c2ccco2)CC1	6	u	3%	21	-11%
O=C(NCc1ccc2c(c1)OCO2)c1ccco1	10	-14%	x	13	21%
CN(C)c1ccc(NS(=O)(=O)c2cc3c4c(c2)CC(=O)N4CCC3)cc1	4	u	11%	33	-26%
COc1ccc(C(=O)OCc2csc(C)n2)c(O)c1	42*	131%	-2%	61*	162%
O=c1c2ccccc2nc(/C=C/c2c[nH]c3ccccc23)n1-c1ccc([N+](=O)[O-])cc1	-2	81%	-2%	19	u
CCN(CC)C(=O)CSc1nc2c(sc(=S)n2-c2ccccc2OC)c(=O)n1-c1ccccc1	0	u	0%	-16	12µM*
Cc1nc(Nc2cccc(C(C)O)c2)c2nnn(Cc3ccc(F)cc3)c2n1 (configuration not stated)	-2	u	1%	19	13%
Cn1cccc1/C=N/N1CCN(Cc2ccccc2)CC1	15	14%	2%	-1	-10%
CCn1c(NC(=O)Nc2cccc(C)c2C)cc2sccc21	-4	13µM*	12%	13	x
Cc1cc2nc(-c3ccc(SCC(=O)Nc4nccs4)nc3)[nH]c2cc1C	39*	u	2%	15	0%
CCN1C(=O)/C(=C/c2nc3ccccc3c(=O)[nH]2)c2ccccc21	26*	20%	6%	-3	-2%
CC(=O)N1c2ccc(S(=O)(=O)NCC3CCC(C(=O)NC4CCC(C)CC4)CC3)cc2CC1C (configuration not stated)	-2	u	-8%	-8	13µM*
Cc1ccc(S(=O)(=O)N2CCC(C(=O)NC3CCCC3)CC2)cc1Cl	-5	1.3µM*	-15%	-5	u
CCNC(C)(C)[C@@H](SS)c1ccc(Br)cc1	x	x	-8%	x	x
O=S(=O)(NCCc1csc(-c2cccnc2)n1)c1ccc(Cl)s1	-6	u	-194%	-13	x
CSc1ccc(Cl)c(C(=O)N(C)CC(=O)Nc2ccc(N3CCOCC3)cc2)c1	x	-1%	x	x	12%
O=c1c2ccccc2ncn1Cc1nc2ccccc2s1	-2	-3%[5.75 µM]	-59%	7	13%
O=C(OCC(=O)N1CCOCC1)c1ccccc1Br	39*	32%	1%	47*	68%
O=c1c2ccccc2nc(SCc2nnc(-c3ccccc3)o2)n1-c1ccc(F)cc1F	1	x	8%	-13	u
Cc1ccc2oc(C(=O)N3CCC(O)(c4cccc(C(F)(F)F)c4)CC3)c(C)c2c1	43*	-24%	-65%	63*	45%
COc1ccc(Cl)cc1NC(=O)C/C(C)=N/NC(=O)C(=O)NCc1ccccc1	-1	22%	-3%	30	2%
Cc1cnc(C(=O)Nc2nccs2)cn1	64*	90%	u	108*	62%
CCOC(=O)c1ccc(CSC(=N)N)o1	2	21%	6%	-3	u
C1=Nc2ccccc2CN1c1ccccc1	65*	-9%	33%	93*	126%
CN(C)c1nnnn1-c1ccc(OC(F)(F)F)cc1	2	0%	x	1	-15%
CCN(CC)c1ccc2nc3c4ccccc4c(=O)cc-3oc2c1	52*	-1%	1%	65*	25%
COc1cc(/C=C2\CC/C(=C\c3cc(OC)c(OC)c(OC)c3)C2=O)cc(OC)c1OC	-4	2.1µM*	0%	-1	2.6µM*
Cc1nn(-c2ccccc2)c(Cl)c1C(=O)NCC1CCCO1 (configuration not stated)	x	-12%	x	x	-24%
